From PubChem BioAssay (NCI)
This is part of a sample that, as a whole, favours compounds with a hit. Of some 79,000 tested, about 15% had one in any assay. Values without a mark were called inactive. Active and inactive are the calls of the source. Rule as the data show it: active = growth inhibition above about 70%; inactive = the rest.

Tests used:
[1] = NCI Yeast Anticancer Drug Screen. Data for the rad50 strain (AID 155);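 also: 0% = growth of vehicle-only cultures of the same strain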; conditions: S. cerevisiae rad50 strain growth inhibition; at 50.0 µM; active compounds read high
Procedure, shortened: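 Inhibition values express reduced yeast growth in compound-treated cultures relative to vehicle-treated controls.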

[2] = NCI Yeast Anticancer Drug Screen. Data for the mec2-1 strain (AID 157); conditions: S. cerevisiae mec2-1 strain, at 50.0 µM, active compounds read high
Procedure, shortened: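 Compounds were applied to mec2-1 yeast cells. Their growth was then compared with that of vehicle-treated cultures to give growth inhibition.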

[3] = NCI Yeast Anticancer Drug Screen. Data for the sgs1 mgt1 strain (AID 161);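 also: 0% = growth of cultures given vehicle only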; conditions: S. cerevisiae sgs1 mgt1 strain, at 50.0 µM, active compounds read high
Procedure, shortened: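 Growth of a repair-deficient yeast mutant was monitored after compound treatment and expressed as inhibition relative to vehicle-treated cultures.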

[4] = NCI Yeast Anticancer Drug Screen. Data for the cln2 rad14 strain (AID 165);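 also: 0% = growth equal to vehicle treated cultures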; conditions: S. cerevisiae cln2 rad14 strain, at 50.0 µM, active compounds read high
Procedure, shortened: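 Strain: cln2 rad14 yeast, altered in cell cycle control and DNA damage repair. Read-out: growth inhibition vs vehicle.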

[5] = NCI Yeast Anticancer Drug Screen. Data for the bub3 strain (AID 167); conditions: S. cerevisiae bub3 mutant strain, at 50.0 µM, active compounds read high
Procedure, shortened: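 Steps: expose the mutant yeast strain to compound; grow alongside vehicle-treated cultures; measure growth; express inhibition against the vehicle cultures.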

[6] = NCI Yeast Anticancer Drug Screen. Data for the mlh1 rad18 strain (AID 175); conditions: S. cerevisiae mlh1 rad18 strain growth inhibition; at 50.0 µM; active compounds read high
Procedure, shortened: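 A repair-deficient yeast strain is exposed to test compound, and growth is scored relative to vehicle-treated controls.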

Structure (SMILES) | growth inhibition [1] | growth inhibition [2] | growth inhibition [3] | growth inhibition [4] | growth inhibition [5] | growth inhibition [6]
O=C1C=CC(=O)c2c1c1c(c3c2C2c4ccccc4C3c3ccccc32)C2c3ccccc3C1c1ccccc12 | -13.5% | -16.1% | 19.9% | -8.25% | -5.75% | 12.7%
COc1ccc2[nH]c3c4c(cc(-c5ccccc5)c3c2c1)C(=O)N(c1ccccc1)C4=O | -11.1% | -6% | -16.6% | 11.2% | -4.3% | -6.8%
O=C1/C(=C/c2ccc(Br)cc2)CCC/C1=C\c1ccc(Br)cc1 | 24.2% | 13% | 0.25% | -15.8% | -11.9% | 13.9%
O=[N+]([O-])/C=C/c1cn(CCCCCn2cc(/C=C/[N+](=O)[O-])c3ccccc32)c2ccccc12 | -5.65% | -8.65% | -2.45% | -7.65% | 8.35% | -9.8%
CCOC(=O)c1ccc(N(CC(O)CN)S(=O)(=O)c2ccc(C)cc2)cc1 (configuration not stated) | 5.7% | -9.5% | -11.2% | 4.15% | 3.5% | -1.5%
CCCCCCCCCCCCCCCCOc1ccc(S(=O)(=O)N/N=c2/sc(-c3ccccc3Cl)nn2C)cc1C(=O)O | -18.6% | -20.2% | 13.3% | -18.2% | 6.9% | -4.15%
CCn1c2ccc(N=C=O)cc2c2c3[nH]c(=O)c4cccn4c3ccc21 | -30.9% | 10.2% | -9.4% | 0.55% | -1.8% | 1.25%
C[Si](C)(C)N1CCCC1 | -22.1% | -26.9% | -16.8% | 12.4% | 3.5% | -6.85%
CCCCCCCCCCC/C(C)=N/Nc1ccc([N+](=O)[O-])cc1[N+](=O)[O-] | 5.65% | -5.15% | 2.15% | 11.8% | -0.2% | -13%
O=C(CSc1c2ccccc2nc2ccccc12)Nc1ccccc1-c1ccccc1NC(=O)CSc1c2ccccc2nc2ccccc12 | 27.4% | 9.75% | 18.6% | 6.9% | 19% | 34.5%
O=C1CCC=Cc2c(O)ccc(O)c21 | 8.65% | -5.25% | 17.8% | 0.55% | -1.1% | 27.9%
CC(=O)Nc1cc2ccccc2oc1=O | -5.5% | -25.1% | -4.65% | 2.25% | -11.8% | 0.75%
O=C(NCCCCCCNC(=O)C1CCCN1C(=O)OCc1ccccc1)C1CCCN1C(=O)OCc1ccccc1 (configuration not stated) | 0.6% | -24.2% | -8.15% | -1.9% | -5.7% | 6.4%
O=C(CCc1ccc(O)c(O)c1)OCCc1ccccc1 | 89.2% (active) | 89.8% (active) | 90.9% (active) | 88% (active) | 87.5% (active) | 89.2% (active)
Cc1ccc(N=NN(C)C)cc1NC(=O)NCC(=O)OC(C)(C)C | 4.7% | 8.7% | 4.95% | -31.6% | 7.25% | 7.8%
COc1ccc(N=Cc2cc(Cl)cc(Cl)c2OC(=O)c2ccccc2)cc1 | -10.6% | -31.1% | 8.55% | 0.65% | -13.6% | -19.2%
O=C(Cc1ccccc1)NN1C(=O)/C(=C\c2ccc([N+](=O)[O-])cc2)SC1=Nc1ccccc1 | -2.8% | -8.85% | 52.1% | 15.2% | -18.9% | 28.5%
OC(CNc1ccccn1)c1ccccc1 (configuration not stated) | -3.9% | -44.6% | -35.6% | 29.2% | -33.8% | 16.2%
O=C(O)CC12C3C4C5C3C1C5C42 (configuration not stated) | 24.1% | 17.1% | 15.2% | 8.5% | 47.9% | 26.6%
CC#CC#C/C=C1/C=CC2(CC=CO2)O1 (configuration not stated) | 1.55% | 7.95% | 9.85% | 12.3% | 25.3% | 29.6%
COC1=CC(=O)c2ccccc2C1(CCC=C(C)C)C1=NC(C)(C)CO1 (configuration not stated) | -27% | -11.6% | 7.75% | 5.65% | -8.6% | -11.6%

Structure (SMILES) | growth inhibition [1] | growth inhibition [2] | growth inhibition [3] | growth inhibition [4] | growth inhibition [5] | growth inhibition [6]
CSc1cc(Cl)c(C)cc1S(=O)(=O)NC(=O)NNc1ccccn1 | -4.3% | -1.6% | 8.15% | -2.05% | -1.5% | 21%
Cc1cccc(C)c1NN | 23.2% | -4.15% | 11.8% | -12.7% | -11.5% | 24.2%
CC1(C)CC(=O)C(/C=N/C(=S)NCCc2ccccc2)=C(O)C1 | -22.8% | -53.4% | -21.3% | -2.85% | -14.8% | -7.6%
O=C(OCCCl)OCCCl | 41.5% | 18.9% | 22.4% | -21.9% | -5.3% | 25%
CC1=CC(C)(C)N=C2SC(c3ccc(N)cc3)=NN12 | 25% | 1.7% | 3.55% | 5.9% | 18.5% | 28.4%
COc1cc(OC)c(C(=O)/C=C/c2ccncc2)cc1C(=O)O | 10.1% | -14.6% | 16.2% | 13.3% | 19.6% | -5.85%
CN1c2ccccc2C(=O)NC12CCN(CC1COc3ccccc3O1)CC2 (configuration not stated) | 58.1% | 71.4% (active) | 82.4% (active) | 62.9% | 66.5% | 66%
O=S(=O)(O)c1cc(O)c2ccc3c(S(=O)(=O)O)cc(S(=O)(=O)O)c4ccc1c2c34 | -11.7% | -23.1% | -2.85% | 6.8% | 10.6% | 3.75%
CSCCC(NCc1c(O)ccc2c(-c3ccccc3)cc(=O)oc12)C(=O)O (configuration not stated) | -23.3% | -20.5% | -30.1% | -1.5% | -2.95% | -31.2%
CC(C)(C)[Si](C)(C)OCCCC#CCO | 12.1% | -5.3% | -3.85% | 14.4% | -13.6% | 24.3%
O=C(O)c1cscc1-c1ccccc1 | 2.5% | -0.05% | -6.9% | -19.9% | -12.1% | 3.6%
CCCCOC(=O)c1ccc(NC(=O)Nc2c(C)cccc2C)cc1 | -0.65% | -4.4% | 27.3% | -6.2% | 30.9% | 25%
OC1CC2CCCCC2CC1Cl (configuration not stated) | 6.15% | 1.35% | 0.7% | -16.6% | -19.1% | 5.5%
Cc1ccc(S(=O)(=O)c2ccc(C)cc2[N+](=O)[O-])cc1 | 21.8% | -7.5% | 18.5% | -4.95% | 45.7% | -9.75%
COc1cccc(Nc2nc(N)nc(N)c2N)c1 | -4.2% | -35.8% | -6.3% | 10.1% | -19.6% | 14%
CC#CCCCC1(C)CCNC1=S (configuration not stated) | 13.8% | 10.2% | 30.5% | 21.9% | 0.8% | 24.6%
c1cc(-c2cn3c(n2)SCC3)ccn1 | 15.5% | 5.9% | -12.8% | 7.8% | 25.2% | 19.9%
Nc1nc(NCCO)c(N=O)c(=O)[nH]1 | 5.1% | -4.1% | -2.3% | 13.4% | 10.1% | 13.4%
Nc1nc(-c2ccccc2)nc2nc3[nH]c(=O)[nH]c(=O)c3nc12 | -12.3% | 5.25% | 22.8% | 0.95% | 19.1% | 2.95%
CCOC(=O)C(=O)c1c[nH]c2ccccc12 | -3.35% | 2.45% | -2.5% | -12.1% | 6.4% | 10%
COc1cc2cc3c4ccc(OC)c(OC)c4cc[n+]3c(C)c2cc1OC (tested in a mixture with another compound) | 98.1% (active) | 97.7% (active) | 98.8% (active) | 98.4% (active) | 98.2% (active) | 98% (active)
